Reference: PubChem BioAssay (NCATS)
Results filed as inconclusive are left out. Active and inactive are the calls of the source. Unless noted, the call rests on the fitted dose curve; in most records, active means well fitted curve in the direction sought with a large enough effect; inconclusive means small, poorly fitted or top-dose-only effect, or another doubt; inactive means no such curve, though single readings can be large; an effect the other way counts as inactive or inconclusive.

How the values were obtained:
[1] = target: Cytochrome P450 1A2 (Homo sapiens) (UniProt P05177); test: p450-cyp1a2 (AID 410; calls by dose curve; further: potency means the concentration at half of the fitted maximal effect)
Chain of Cytochrome P450 1A2 (Homo sapiens) (P05177 whole entry, looked up): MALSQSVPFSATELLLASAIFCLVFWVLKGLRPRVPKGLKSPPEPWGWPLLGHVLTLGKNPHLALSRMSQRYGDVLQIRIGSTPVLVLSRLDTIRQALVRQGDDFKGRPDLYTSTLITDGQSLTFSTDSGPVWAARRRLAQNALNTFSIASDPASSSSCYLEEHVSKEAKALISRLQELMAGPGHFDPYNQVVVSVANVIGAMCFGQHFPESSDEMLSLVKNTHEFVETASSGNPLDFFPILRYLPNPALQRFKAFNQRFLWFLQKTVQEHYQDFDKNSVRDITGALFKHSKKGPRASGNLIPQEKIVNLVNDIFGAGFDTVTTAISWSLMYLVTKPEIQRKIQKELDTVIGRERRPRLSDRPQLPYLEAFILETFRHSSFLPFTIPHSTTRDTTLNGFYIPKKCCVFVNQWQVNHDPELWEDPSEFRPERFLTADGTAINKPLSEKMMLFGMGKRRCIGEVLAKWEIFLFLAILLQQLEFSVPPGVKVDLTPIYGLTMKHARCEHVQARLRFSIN
In short: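 Luminescent demethylation readout: Luciferin-ME (100uM, equal to Km) turned over by 20nM CYP1A2 for 60 min at room temperature after NADPH regeneration addition, following 10 min compound preincubation. Normalization used 57 uM furafylline as full inhibition.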

[2] = target: ATP-dependent 6-phosphofructokinase (Trypanosoma brucei brucei) (UniProt O15648); test: qHTS Assay to Find Inhibitors of T. brucei phosphofructokinase: hit validation (AID 492961); further: on the % scale 0 is the no-effect control and ±100 the full control effect
Chain of ATP-dependent 6-phosphofructokinase (Trypanosoma brucei brucei) (O15648 whole entry, looked up): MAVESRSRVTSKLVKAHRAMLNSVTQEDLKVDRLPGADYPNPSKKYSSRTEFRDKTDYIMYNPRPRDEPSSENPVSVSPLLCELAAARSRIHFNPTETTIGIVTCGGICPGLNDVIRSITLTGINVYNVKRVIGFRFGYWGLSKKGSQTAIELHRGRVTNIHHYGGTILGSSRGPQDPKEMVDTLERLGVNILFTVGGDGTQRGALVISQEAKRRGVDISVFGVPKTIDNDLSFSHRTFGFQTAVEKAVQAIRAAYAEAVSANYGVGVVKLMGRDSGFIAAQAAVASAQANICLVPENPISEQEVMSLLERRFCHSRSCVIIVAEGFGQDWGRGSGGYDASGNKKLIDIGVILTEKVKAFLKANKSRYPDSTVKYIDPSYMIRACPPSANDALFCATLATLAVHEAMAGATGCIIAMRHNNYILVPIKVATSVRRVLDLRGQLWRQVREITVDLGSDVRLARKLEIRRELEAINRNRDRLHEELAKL
In short: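 Luminescence from ADP-Glo reports ADP generated as T. brucei PFK (1.25 nM) phosphorylates 0.5 mM fructose-6-phosphate using 0.1 mM ATP. Reactions ran 45 min at room temperature, pH 8.0.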

3D7 = test: qHTS profiling for inhibitors of Plasmodium falciparum proliferation (AID 504749); further: nearly all actives have a fitted effect of over 60% in size; further: potency means the concentration at half of the fitted maximal effect; settings: P. falciparum in erythrocytes, SYBR Green DNA, 72 h; series mostly up to 28.7 µM
In short: (§1)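 Each compound contacts P. falciparum-infected red blood cells for 72 h at 37 C; lysis buffer (Tris, EDTA, saponin, Triton X, SYBR Green I) is added and fluorescence measured next morning; values normalized to controls.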

AS120 = test: as above; settings: P. falciparum in erythrocytes, SYBR Green DNA, 72 h; series mostly up to 28.7 µM
In short: as §1

ATS189 = test: as above; settings: P. falciparum in erythrocytes, SYBR Green DNA, 72 h; series mostly up to 28.7 µM
In short: as §1

CP185 = test: as above; settings: P. falciparum in erythrocytes, SYBR Green DNA, 72 h; series mostly up to 28.7 µM
In short: as §1

CP192 = test: as above; settings: P. falciparum in erythrocytes, SYBR Green DNA, 72 h; series mostly up to 28.7 µM
In short: as §1

CP194 = test: as above; settings: P. falciparum in erythrocytes, SYBR Green DNA, 72 h; series mostly up to 28.7 µM
In short: as §1

CP201 = test: as above; settings: P. falciparum in erythrocytes, SYBR Green DNA, 72 h; series mostly up to 28.7 µM
In short: as §1

CP203 = test: as above; settings: P. falciparum in erythrocytes, SYBR Green DNA, 72 h; series mostly up to 28.7 µM
In short: as §1

CP247 = test: as above; settings: P. falciparum in erythrocytes, SYBR Green DNA, 72 h; series mostly up to 28.7 µM
In short: as §1

CP286 = test: as above; settings: P. falciparum in erythrocytes, SYBR Green DNA, 72 h; series mostly up to 28.7 µM
In short: as §1

CP305 = test: as above; settings: P. falciparum in erythrocytes, SYBR Green DNA, 72 h; series mostly up to 28.7 µM
In short: as §1

DIV30 = test: as above; settings: P. falciparum in erythrocytes, SYBR Green DNA, 72 h; series mostly up to 28.7 µM
In short: as §1

HB3 = test: as above; settings: P. falciparum in erythrocytes, SYBR Green DNA, 72 h; series mostly up to 28.7 µM
In short: as §1

P94_40 = test: as above; settings: P. falciparum in erythrocytes, SYBR Green DNA, 72 h; series mostly up to 28.7 µM
In short: as §1

PC49 = test: as above; settings: P. falciparum in erythrocytes, SYBR Green DNA, 72 h; series mostly up to 28.7 µM
In short: as §1

TAB109 = test: as above; settings: P. falciparum in erythrocytes, SYBR Green DNA, 72 h; series mostly up to 12.8 µM
In short: as §1

W2 = test: as above; settings: P. falciparum in erythrocytes, SYBR Green DNA, 72 h; series mostly up to 12.8 µM
In short: as §1

[3] = target: Bile acid receptor (Homo sapiens) (UniProt Q96RI1); test: qHTS assay for small molecule agonists of farnesoid X receptor signaling (AID 588527; calls by dose curve;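 further: 0% = vehicle basal and 100% = reference agonist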); settings: HEK293T FXR-UAS-bla, beta-lactamase ratio, 16 h; active compounds read high
Chain of Bile acid receptor (Homo sapiens) (Q96RI1 whole entry, looked up): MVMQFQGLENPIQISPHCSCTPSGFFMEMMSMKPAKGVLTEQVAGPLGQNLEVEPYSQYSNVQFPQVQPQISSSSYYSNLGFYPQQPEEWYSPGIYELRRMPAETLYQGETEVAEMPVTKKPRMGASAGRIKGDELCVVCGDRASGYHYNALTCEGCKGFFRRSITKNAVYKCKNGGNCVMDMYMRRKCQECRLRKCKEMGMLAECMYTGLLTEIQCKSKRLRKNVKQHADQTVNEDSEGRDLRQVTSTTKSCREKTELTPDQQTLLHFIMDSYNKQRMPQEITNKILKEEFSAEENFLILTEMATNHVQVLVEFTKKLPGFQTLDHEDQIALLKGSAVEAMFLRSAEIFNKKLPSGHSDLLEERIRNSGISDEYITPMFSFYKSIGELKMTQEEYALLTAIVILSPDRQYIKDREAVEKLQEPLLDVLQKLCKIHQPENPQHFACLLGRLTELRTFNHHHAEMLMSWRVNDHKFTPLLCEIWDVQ
In short: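 Agonist-mode beta-lactamase reporter in GeneBLAzer FXR-UAS-bla HEK293T cells, titration up to 92 uM, 16 h exposure at 37 C, CCF4 fluorescence. Response scaled to DMSO (0%) and 100 uM chenodeoxycholic acid (100%), then Hill-fitted for EC50 and efficacy.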

C[C@@H]1O[C@H](O[C@@H]2C=C3CC[C@H]4[C@@H](CC[C@]5(C)[C@@H](c6ccc(=O)oc6)CC[C@]45O)[C@@]3(C)CC2)[C@@H](O)[C@H](O)[C@@H]1O
inactive: Potency [1] | Potency [2] | Potency (3D7) | Potency (AS120) | Potency (ATS189) | Potency (CP185) | Potency (CP192) | Potency (CP194) | Potency (CP201) | Potency (CP203) | Potency (CP247) | Potency (CP286) | Potency (CP305) | Potency (DIV30) | Potency (HB3) | Potency (P94_40) | Potency (PC49) | Potency (TAB109) | Potency (W2)

c1cncc([C@H]2CCCCN2)c1
active: Potency [1] 0.1 µM

CNc1ccc(C(=O)CC(O)CCC(C)C2OC(=O)CC(O)CC(=O)CC(O)CC(O)CC(O)CC(O)CC3(O)CC(O)C(C(=O)OC)C(CC(O[C@@H]4OC(C)C(O)C(N)C4O)/C=C/C=C/C=C/C=C/C=C/C=C/C=C/C2C)O3)cc1 (some centres not stated)
inactive: Potency [2] | Potency (3D7) | Potency (AS120) | Potency (ATS189) | Potency (CP185) | Potency (CP192) | Potency (CP194) | Potency (CP201) | Potency (CP203) | Potency (CP247) | Potency (CP286) | Potency (CP305) | Potency (DIV30) | Potency (HB3) | Potency (P94_40) | Potency (PC49) | Potency (TAB109) | Potency (W2)

O=C1C=C2C=C[C@H]3C[C@@]2(O1)[C@H]1CCCCN31
inactive: Potency [1]

C[N+]1=Cc2cc3c(cc2CC1)OCO3
inactive: Potency [1]

CC([C@H](O)c1ccccc1)N(C)C (some centres not stated)
inactive: Potency [2] | Potency (3D7) | Potency (AS120) | Potency (ATS189) | Potency (CP185) | Potency (CP192) | Potency (CP194) | Potency (CP201) | Potency (CP203) | Potency (CP247) | Potency (CP286) | Potency (CP305) | Potency (DIV30) | Potency (HB3) | Potency (P94_40) | Potency (PC49) | Potency (TAB109)
active: Potency (W2) 6.75 µM

COP(N)(=O)SC (configuration not stated)
inactive: activation [3] 2.48%

CNC(=O)Oc1cccc2c1OC(C)(C)O2
inactive: activation [3] -0.605%

COc1nc(NC(C)C)nc(NC(C)C)n1
inactive: activation [3] 0.515%

O=C(O)COc1cc(Cl)c(Cl)cc1Cl
inactive: activation [3] -6.14%
